Measurements: PubChem BioAssay
Records with an inconclusive call do not appear. Calls of active or inactive are those of the source.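 How the source made its calls, unless noted: active means viability loss from added drug above about 55%, and viability with drug at most 40%, in both replicates (limit read from the data, passing the limit was not always enough); inconclusive means both conditions met in only one replicate; inactive means neither replicate meets both conditions.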

How the values were obtained:
[1] = Her2 expression decrease, cell viability multiplex – SKBR3 breast tumor cells, AlphaScreen, ATP viability, primary screen (AID 461;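 active means Her2 level under about 52% in both replicate screens, with viability over 70% of control, limit read from the data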;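 on Her2 level: lower value means less Her2 protein in the cells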;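 on viability: percent of carrier control wells set as 100% viability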); details: SKBR3 Her2 protein level, 18-24 h, measured here: SKBR3 viability, ATP luminescence, at 10 µM
[2] = target: Receptor tyrosine-protein kinase erbB-2 (Homo sapiens) (UniProt P04626); test: as above; details: 18-24 h, at 10 µM, stronger effect = lower value
[3] = reduced viability of SK-BR-3 breast cancer cells – cell-based, 24 h, human, pilot screen (AID 572;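 active means viability at or below 10% of carrier control in both of two separate runs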;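 further: compound exposure lasted between 18 and 24 h rather than exactly 24 h; 100% = carrier-treated control wells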); details: SK-BR-3 viability, CellTiter-Glo luminescence, at 10 µM, stronger effect = lower value
[4] = HUVEC growth inhibition – cell-based, human, primary screen (AID 575;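 active means viability at or below 30% in both replicate assays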;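 further: 100% = median of untreated cell wells with 0.1% DMSO on each plate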); details: HUVEC proliferation, CellTiter-Glo luminescence, 72 h; at 10 µM; stronger effect = lower value
[5] = H69AR cell proliferation blockers – human, duplicate replicates, primary screen (AID 580;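 active means viability at or under a set limit in both replicates, limit being median viability minus 3 SD, cut at about 48% in these data, passing the limit was not always enough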;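 further: 100% = mean luminescence of untreated wells and 0% = no signal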); details: H69AR lung tumor cells viability, ATP luminescence, 72 h; at 10 µM; stronger effect = lower value
[6] = MRP1 drug-resistance reversers in H69AR cells – cell-based, doxorubicin co-treatment, pilot screen (AID 601); details: CellTiter-Glo, 72 h, at 10 µM; for differential viability (reversal): stronger effect = higher value
[7] = yeast transport mutant growth inhibition pilot in 384-well plates, post-Golgi transport modulator project (AID 636; in the data active means inhibition above about 31%); details: absorbance 615 nm, about 18 h, stronger effect = higher value
[8] = growth suppression of yeast trafficking mutant, preliminary HTS, modulators of trafficking downstream of Golgi apparatus project, 1536-format plate, OD 615 nm (AID 637; in the data active means inhibition above about 30%); details: yeast transport mutant growth, absorbance 615 nm, 18 h; stronger effect = higher value
[9] = S. cerevisiae growth inhibition in permissive medium (OD615), pilot counter-assay for S. cerevisiae lifespan shortening project, permissive growth control (AID 705;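 active means growth inhibition above 25% in both replicates, a cutoff set 3 SD above the mean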); details: OD615, 24 h, at 10 µM, stronger effect = higher value
[10] = S. cerevisiae growth inhibition in restrictive medium, OD615, pilot screen, restrictive growth control, yeast lifespan reduction project (AID 706;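 active means growth inhibition above a set limit, 3 SD over mean compound inhibition, in both replicates, cut at about 43% in these data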;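 further: modified DeaD lifespan yeast strain shifted to restrictive glucose medium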); details: OD615, 48 h, at 10 µM, stronger effect = higher value
[11] = doxorubicin toxicity protection in MRP-1 cells – H69AR cells, CellTiter-Glo, duplicate, MRP-1 activator project, pilot screen (AID 807;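 active means viability increase at or above a cutoff of the median across tested compounds plus 3 SD, cut at about 8.5% in these data, passing the limit was not always enough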;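 further: compound pretreatment 18-22 h then 72 h combined with doxorubicin; 0% = doxorubicin alone and 100% = vehicle without doxorubicin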); details: H69AR viability with doxorubicin, CellTiter-Glo luminescence; at 10 µM; stronger effect = higher value
[12] = viability of HCT116 without oncogenic beta-catenin – human colon tumor cells, pilot screen (AID 823;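 active means cell viability at or below a set limit in both duplicate runs, the limit being the all-compound median minus 4 SD, cut at about 23% in these data, passing the limit was not always enough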;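 further: 0% = wells killed by 20 µM Hyamine and 100% = untreated DMSO cell wells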); details: HCT116 beta-catenin knockout viability, CellTiter-Glo, 60 h; at 10 µM; stronger effect = lower value
[13] = viability of PTEN-null HCT116 cells – cell-based, HCT116 clonal line, CellTiter-Glo, pilot screen (AID 824;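 active means viability at or below 27.92% in each of two runs, the all-compound median minus 4 SD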;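 further: 0% = 20 µM Hyamine control and 100% = vehicle cell control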); details: HCT116 PTEN-deleted viability, 60 h, at 10 µM, stronger effect = lower value
[14] = RAM pathway blockade in budding yeast – dse1pr::URA3 reporter, 5-FOA selection, pilot screen (AID 869;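 active means inhibition over a set limit, the all-compound mean plus 3 SD, in both replicate runs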;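 further: 0% = DMSO wells with no growth and 100% = 10 µM 1-NA-PP1 with full growth; RAM network block rescues cells from 5-FOA so hits raise OD615 growth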); details: S. cerevisiae dse1pr::URA3 5-FOA growth, OD615, 2 d; at 10 µM; stronger effect = higher value; strain carries analog-sensitive mutant Cbk1 kinase
[15] = RAM signaling pathway blockade in yeast – S. cerevisiae, Pdr1DBD-CYC8 efflux-inhibited sensitized strain, primary screen (AID 1298;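 active means RAM network inhibition above 8.4% in each of two replicates, 3 SD over the compound average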;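 further: 0% = DMSO untreated cells without growth and 100% = 10 µM 1-NA-PP1 full growth; higher means more yeast growth rescued from 5-FOA killing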); details: S. cerevisiae cbk1-as DSE1-URA3 strain, 5-FOA growth OD615, 2 d; at 50 µM; stronger effect = higher value
[16] = H69AR cells + 2 uM doxorubicin, measured here: viability with 2 uM doxorubicin, stronger effect = lower value
[17] = H69AR cells, compound alone cytotoxicity

Receptor tyrosine-protein kinase erbB-2 (Homo sapiens), sequence (P04626 whole entry, looked up): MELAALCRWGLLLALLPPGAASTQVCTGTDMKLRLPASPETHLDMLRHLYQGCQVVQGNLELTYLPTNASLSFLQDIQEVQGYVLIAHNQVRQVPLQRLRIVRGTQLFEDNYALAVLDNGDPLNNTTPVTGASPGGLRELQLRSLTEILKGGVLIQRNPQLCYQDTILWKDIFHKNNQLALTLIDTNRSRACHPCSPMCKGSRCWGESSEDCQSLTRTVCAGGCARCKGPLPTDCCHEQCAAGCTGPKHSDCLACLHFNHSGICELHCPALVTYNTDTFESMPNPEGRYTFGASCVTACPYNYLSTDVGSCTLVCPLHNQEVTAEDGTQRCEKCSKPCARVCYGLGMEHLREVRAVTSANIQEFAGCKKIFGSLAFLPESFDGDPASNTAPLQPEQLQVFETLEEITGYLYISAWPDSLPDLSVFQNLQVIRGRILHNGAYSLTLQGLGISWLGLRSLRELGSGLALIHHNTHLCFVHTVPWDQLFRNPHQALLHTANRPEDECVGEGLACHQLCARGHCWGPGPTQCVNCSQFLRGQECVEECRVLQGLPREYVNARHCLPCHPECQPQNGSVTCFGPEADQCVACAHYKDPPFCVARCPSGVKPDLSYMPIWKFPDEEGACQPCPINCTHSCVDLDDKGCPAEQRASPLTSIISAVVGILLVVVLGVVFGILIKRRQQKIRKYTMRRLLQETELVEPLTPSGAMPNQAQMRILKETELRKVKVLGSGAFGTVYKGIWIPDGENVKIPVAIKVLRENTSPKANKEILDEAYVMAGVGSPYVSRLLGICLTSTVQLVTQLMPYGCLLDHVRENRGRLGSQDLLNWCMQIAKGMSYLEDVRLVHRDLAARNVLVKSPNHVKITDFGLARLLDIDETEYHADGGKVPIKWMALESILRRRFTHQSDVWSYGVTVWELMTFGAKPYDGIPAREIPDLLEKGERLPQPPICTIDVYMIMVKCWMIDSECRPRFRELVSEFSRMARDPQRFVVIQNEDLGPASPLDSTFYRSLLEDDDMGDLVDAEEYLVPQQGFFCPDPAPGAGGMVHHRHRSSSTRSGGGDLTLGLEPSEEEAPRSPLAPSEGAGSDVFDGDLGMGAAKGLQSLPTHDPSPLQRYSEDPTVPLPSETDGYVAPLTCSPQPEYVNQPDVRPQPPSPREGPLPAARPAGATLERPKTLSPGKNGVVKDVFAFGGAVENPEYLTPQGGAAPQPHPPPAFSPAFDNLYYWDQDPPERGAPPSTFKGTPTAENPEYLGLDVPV

CCCC(=O)Nc1cc(C)c2c(=O)oc3ccccc3c2n1
87%: viability [1]
98%: viability [6, 16]
inactive: Her2 level [2] 94.5% | viability [3] 87% | viability [4] 63.6% | viability [5] 77.6% | differential viability (reversal) ([6]; H69AR cells + 2 uM doxorubicin) -20.4% | inhibition [7] -0.4% | inhibition [8] 0.33% | growth inhibition [9] -11.5% | growth inhibition [10] 3.23% | viability increase [11] -4.74% | viability [12] 82.5% | viability [13] 86.1% | inhibition [14] 1.65% | RAM network inhibition [15] 8.68%
77.6%: viability [6, 17]

COc1cccc(C2=NOC(C(=O)N3CCc4ccccc4C3)C2)c1 (stereo not given)
inactive: Her2 level [2] 92.5% | viability [3] 87% | viability [4] 92.2% | viability [5] 92% | differential viability (reversal) ([6]; H69AR cells + 2 uM doxorubicin) 14.1% | inhibition [7] -1.41% | inhibition [8] -1.83% | growth inhibition [9] -9.41% | growth inhibition [10] 4.4% | viability increase [11] -2.18% | viability [12] 104% | viability [13] 95.5% | inhibition [14] -0.045% | RAM network inhibition [15] -2.13%
77.9%: viability [6, 16]
92%: viability [6, 17]
87%: viability [1]

CCn1cc(C(=O)NCc2ccccc2OC)c(=O)c2cc(S(=O)(=O)N(C)C)ccc21
78.5%: viability [1]
68.4%: viability [6, 16]
77.6%: viability [6, 17]
inactive: Her2 level [2] 89% | viability [3] 78.5% | viability [4] 78.3% | viability [5] 77.6% | differential viability (reversal) ([6]; H69AR cells + 2 uM doxorubicin) 9.22% | inhibition [7] -5.6% | inhibition [8] 0.17% | growth inhibition [9] -8.34% | growth inhibition [10] -17.1% | viability increase [11] -5.34% | viability [12] 87.1% | viability [13] 85.5% | inhibition [14] 1.88% | RAM network inhibition [15] 2.36%

Cc1ccc(C(=O)OCC(=O)Nc2ccc3c(c2)OCO3)o1
110%: viability [1]
95.3%: viability [6, 16]
inactive: Her2 level [2] 118% | viability [3] 110% | viability [4] 102% | viability [5] 97.3% | differential viability (reversal) ([6]; H69AR cells + 2 uM doxorubicin) 1.98% | inhibition [7] -2.16% | inhibition [8] -5.87% | growth inhibition [9] -4.63% | growth inhibition [10] -8.6% | viability increase [11] -1.03% | viability [12] 97.6% | viability [13] 99.3% | inhibition [14] 0.95% | RAM network inhibition [15] 2.58%
97.3%: viability [6, 17]

CC(C)(C)NC(=O)CSc1nnc(-c2ccccn2)n1-c1ccccc1
91.9%: viability [6, 16] | viability [6, 17]
98.5%: viability [1]
inactive: Her2 level [2] 126% | viability [3] 98.5% | viability [4] 105% | viability [5] 91.9% | differential viability (reversal) ([6]; H69AR cells + 2 uM doxorubicin) 0.06% | inhibition [7] -5.2% | inhibition [8] -3% | growth inhibition [9] -14% | growth inhibition [10] -6.57% | viability increase [11] -0.63% | viability [12] 100% | viability [13] 92.9% | inhibition [14] 0.43% | RAM network inhibition [15] 1.1%

O=C1c2ccccc2C(=O)N1C/C=C/CN1C(=O)c2ccccc2C1=O
inactive: Her2 level [2] 91.5% | viability [3] 85% | viability [4] 86.5% | viability [5] 82.8% | differential viability (reversal) ([6]; H69AR cells + 2 uM doxorubicin) -9.46% | inhibition [7] -3.46% | inhibition [8] -0.33% | growth inhibition [9] 2.25% | growth inhibition [10] -1.58% | viability increase [11] -1.04% | viability [12] 90.3% | viability [13] 102% | inhibition [14] 3.1% | RAM network inhibition [15] 4.65%
85%: viability [1]
82.8%: viability [6, 17]
92.3%: viability [6, 16]

COc1ccc(NC(=O)CSc2nc3c(c(=O)n2-c2ccc(F)cc2)SCC3)cc1
100%: viability [1]
92.2%: viability [6, 16]
95.5%: viability [6, 17]
inactive: Her2 level [2] 102% | viability [3] 100% | viability [4] 81.3% | viability [5] 95.5% | differential viability (reversal) ([6]; H69AR cells + 2 uM doxorubicin) 3.3% | inhibition [7] -6.27% | inhibition [8] -1.15% | growth inhibition [9] -8.95% | growth inhibition [10] -14.3% | viability increase [11] 0.22% | viability [12] 94% | viability [13] 90.7% | inhibition [14] -0.265% | RAM network inhibition [15] 3.09%

CC1CCCCN1CCNC(=O)c1ccc2c(=O)n(CCc3ccccc3)c(=O)[nH]c2c1 (stereo not given)
80.8%: viability [6, 16]
91%: viability [1]
93.5%: viability [6, 17]
inactive: Her2 level [2] 72.5% | viability [3] 91% | viability [4] 53.6% | viability [5] 93.5% | differential viability (reversal) ([6]; H69AR cells + 2 uM doxorubicin) 12.7% | inhibition [7] -5% | inhibition [8] 1.17% | growth inhibition [9] -23.3% | growth inhibition [10] -18.5% | viability increase [11] -4.81% | viability [12] 76.9% | viability [13] 73.4% | inhibition [14] 1.27% | RAM network inhibition [15] 8.68%

COc1ccc(S(=O)(=O)N(C)C2CCN(C)CC2)cc1
82.3%: viability [6, 16]
108%: viability [1]
inactive: Her2 level [2] 98% | viability [3] 108% | viability [4] 93.2% | viability [5] 93.4% | differential viability (reversal) ([6]; H69AR cells + 2 uM doxorubicin) 11.1% | inhibition [7] -4.8% | inhibition [8] -2% | growth inhibition [9] -6.05% | growth inhibition [10] -10.2% | viability increase [11] -3.82% | viability [12] 100% | viability [13] 96.9% | inhibition [14] 0.835% | RAM network inhibition [15] 5.99%
93.4%: viability [6, 17]

CCC(C)(NC(=O)c1ccc(=O)[nH]c1)C(=O)NC1CCCC1 (stereo not given)
94.1%: viability [6, 17]
inactive: Her2 level [2] 96.5% | viability [3] 102% | viability [4] 107% | viability [5] 94.1% | differential viability (reversal) ([6]; H69AR cells + 2 uM doxorubicin) 12.3% | inhibition [7] -5.2% | inhibition [8] -0.67% | growth inhibition [9] -11.7% | growth inhibition [10] -35% | viability increase [11] 0.76% | viability [12] 105% | viability [13] 97.9% | inhibition [14] 1.92% | RAM network inhibition [15] 2.77%
102%: viability [1]
81.8%: viability [6, 16]
